Test [1] is described as follows: NCI Yeast Anticancer Drug Screen. Data for the rad50 strain (AID 155).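 Note: 0% = growth of vehicle-only cultures of the same strain.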 The settings on record: S. cerevisiae rad50 strain growth inhibition, active compounds read high. The method, boiled down:
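A DNA repair-deficient yeast mutant serves as the test organism; compound-induced growth inhibition is calculated against vehicle-treated cells.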

A short description of test [2]: NCI Yeast Anticancer Drug Screen. Data for the mec2-1 strain (AID 157). As to conditions: S. cerevisiae mec2-1 strain, active compounds read high. The essentials:
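Strain: mec2-1 (DNA repair/cell cycle alteration). Compound exposure, then growth measured; inhibition expressed relative to vehicle.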

Test [3] can be described thus: NCI Yeast Anticancer Drug Screen. Data for the sgs1 mgt1 strain (AID 161).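 Note: 0% = growth of cultures given vehicle only.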 As to conditions: S. cerevisiae sgs1 mgt1 strain, active compounds read high. The method, boiled down:
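Genetically altered yeast, compound exposure, growth inhibition relative to vehicle.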

The nature of test [4]: NCI Yeast Anticancer Drug Screen. Data for the cln2 rad14 strain (AID 165).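 Note: 0% = growth equal to vehicle treated cultures.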 The settings on record: S. cerevisiae cln2 rad14 strain, active compounds read high. The method, boiled down:
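Compounds are applied to the cln2 rad14 yeast strain, and growth is then compared with that of vehicle-treated cultures to give inhibition.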

Test [5] can be described thus: NCI Yeast Anticancer Drug Screen. Data for the bub3 strain (AID 167). The settings on record: S. cerevisiae bub3 mutant strain, active compounds read high. The method, boiled down:
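Inhibition values come from growth of compound-treated mutant yeast normalised to vehicle-treated controls.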

The nature of test [6]: NCI Yeast Anticancer Drug Screen. Data for the mlh1 rad18 strain (AID 175). As to conditions: S. cerevisiae mlh1 rad18 strain growth inhibition, active compounds read high. The essentials:
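Read-out is yeast growth inhibition, calculated against vehicle-only controls. The compound was applied to a strain engineered with DNA damage repair alterations.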

The mark [7] stands for this setting: at 5.0 µM (retest, dose inferred, filed as 0.5).
The mark [8] stands for this setting: at 50.0 µM (retest, dose inferred, filed as 5.0).

About 79,000 compounds went through this panel and 15% of them were active in at least one assay; those are over-represented in the sample as a whole. A number with no mark means an inactive call. Active and inactive are the calls of the source. Cut-off read from the data, not from the text of the source: active = growth inhibition above about 70%; inactive = the rest.

Take `CC1=C(C#N)C(=O)OC1(C)C(CC(=O)c1ccccc1)c1ccccc1` (configuration not stated): the growth inhibition in test [1] (setting [7]) is 0%; in test [1] (setting [8]), 3%; in test [1] (at 50.0 µM), -5.3%; in test [2] (setting [7]), 5%; in test [2] (setting [8]), 6%; in test [2] (at 50.0 µM), 4.45%. In addition, the growth inhibition in test [3] (setting [7]) is 20%; in test [3] (setting [8]), 16%; in test [3] (at 50.0 µM), 4.45%; in test [4] (setting [7]), 3%; in test [4] (setting [8]), 4%; in test [4] (at 50.0 µM) it was 49.8%. For the same molecule, the growth inhibition is 2% in test [5] (setting [7]); 11% in test [5] (setting [8]); 11.8% in test [5] (at 50.0 µM); 26% in test [6] (setting [7]); 23% in test [6] (setting [8]); 1.85% in test [6] (at 50.0 µM).
Turning to `Cc1cc(C)cc([C@H](C)N=Cc2cc(Br)ccc2O)c1`, the growth inhibition in test [1] (setting [7]) is 11%; in test [1] (setting [8]), 95% (active); in test [1] (at 50.0 µM), 96% (active); in test [2] (setting [7]), -14%; in test [2] (setting [8]) it was 95% (active); in test [2] (at 50.0 µM), 95.8% (active). Moreover, the growth inhibition was -1% in test [3] (setting [7]); 87% (active) in test [3] (setting [8]); 89.9% (active) in test [3] (at 50.0 µM); -4% in test [4] (setting [7]); 96% (active) in test [4] (setting [8]); 86.3% (active) in test [4] (at 50.0 µM). The growth inhibition in test [5] (setting [7]) was -10%; in test [5] (setting [8]), 98% (active); in test [5] (at 50.0 µM) it was 95.2% (active); in test [6] (setting [7]), 2%; in test [6] (setting [8]) it was 96% (active); in test [6] (at 50.0 µM), 97.5% (active).
Regarding `NNc1ncc2c(n1)-c1ccccc1OC2`, the growth inhibition is 23% in test [1] (setting [7]); 49% in test [1] (setting [8]); 47.3% in test [1] (at 50.0 µM); 6% in test [2] (setting [7]); 38% in test [2] (setting [8]); 18.8% in test [2] (at 50.0 µM). The growth inhibition was 14% in test [3] (setting [7]); 28% in test [3] (setting [8]); 24.1% in test [3] (at 50.0 µM); 21% in test [4] (setting [7]); 33% in test [4] (setting [8]); 4.1% in test [4] (at 50.0 µM). Moreover, the growth inhibition in test [5] (setting [7]) is 12%; in test [5] (setting [8]) it was 40%; in test [5] (at 50.0 µM) it was -1.1%; in test [6] (setting [7]) it was 13%; in test [6] (setting [8]), 53%; in test [6] (at 50.0 µM) it was 89.8% (active).
For the molecule `O=C(Cc1ccc(C2=NCCN2)cc1[N+](=O)[O-])c1ccc(C2=NCCN2)cc1`, the growth inhibition in test [1] (setting [7]) was -3%; in test [1] (setting [8]) it was 73% (active); in test [1] (at 50.0 µM), 49.2%; in test [2] (setting [7]), -7%; in test [2] (setting [8]), 35%; in test [2] (at 50.0 µM) it was 89.6% (active). The growth inhibition in test [3] (setting [7]) is 0%; in test [3] (setting [8]), 55%; in test [3] (at 50.0 µM) it was 26.8%; in test [4] (setting [7]), -5%; in test [4] (setting [8]) it was 16%; in test [4] (at 50.0 µM), 25%. Moreover, the growth inhibition was -8% in test [5] (setting [7]); 71% (active) in test [5] (setting [8]); 49.3% in test [5] (at 50.0 µM); -5% in test [6] (setting [7]); 68% in test [6] (setting [8]); 68.7% in test [6] (at 50.0 µM).
For the molecule `CCc1ccc(C)nc1`, the growth inhibition in test [1] (setting [7]) was -1%; in test [1] (setting [8]), -3%; in test [1] (at 50.0 µM) it was 20.9%; in test [2] (setting [7]), 1%; in test [2] (setting [8]) it was -1%; in test [2] (at 50.0 µM), 1.05%. The growth inhibition is 3% in test [3] (setting [7]); 0% in test [3] (setting [8]); 1.1% in test [3] (at 50.0 µM); 0% in test [4] (setting [7]); 3% in test [4] (setting [8]); 0.85% in test [4] (at 50.0 µM). The growth inhibition was -2% in test [5] (setting [7]); -5% in test [5] (setting [8]); 98.7% (active) in test [5] (at 50.0 µM); 1% in test [6] (setting [7]); -2% in test [6] (setting [8]); -1.05% in test [6] (at 50.0 µM).
On to `C=C1CC2(CCOc3ccccc32)OC1=O` (configuration not stated), for which the growth inhibition was 6% in test [1] (setting [7]); 70% (active) in test [1] (setting [8]); 80.5% (active) in test [1] (at 50.0 µM); 17% in test [2] (setting [7]); 91% (active) in test [2] (setting [8]); 89.1% (active) in test [2] (at 50.0 µM). Also, the growth inhibition was 12% in test [3] (setting [7]); 92% (active) in test [3] (setting [8]); 95% (active) in test [3] (at 50.0 µM); 5% in test [4] (setting [7]); 60% in test [4] (setting [8]); 18.6% in test [4] (at 50.0 µM). The growth inhibition was 4% in test [5] (setting [7]); 86% (active) in test [5] (setting [8]); 88.3% (active) in test [5] (at 50.0 µM); 17% in test [6] (setting [7]); 89% (active) in test [6] (setting [8]); 91% (active) in test [6] (at 50.0 µM).
`CC(C)N(C(=O)C12C3C4C5(C#N)C3C1(C#N)C5C42I)C(C)C` (configuration not stated): the growth inhibition is 41% in test [1] (setting [7]); 41% in test [1] (setting [8]); 82% (active) in test [1] (at 50.0 µM); 22% in test [2] (setting [7]); 22% in test [2] (setting [8]); 48% in test [2] (at 50.0 µM). Moreover, the growth inhibition in test [3] (setting [7]) is 13%; in test [3] (setting [8]), 13%; in test [3] (at 50.0 µM) it was 31.6%; in test [4] (setting [7]) it was 12%; in test [4] (setting [8]), 12%; in test [4] (at 50.0 µM) it was 68.5%. Moreover, the growth inhibition in test [5] (setting [7]) is 17%; in test [5] (setting [8]), 17%; in test [5] (at 50.0 µM) it was 91.5% (active); in test [6] (setting [7]) it was 11%; in test [6] (setting [8]), 11%; in test [6] (at 50.0 µM), 46.4%.
Take `O=C1C=CC(=Nc2ccc(O)c3ncccc23)c2cccnc21`: the growth inhibition in test [1] (setting [7]) was 34%; in test [1] (setting [8]), 92% (active); in test [1] (at 50.0 µM) it was 94% (active); in test [2] (setting [7]), 11%; in test [2] (setting [8]), 96% (active); in test [2] (at 50.0 µM) it was 95% (active). The growth inhibition in test [3] (setting [7]) is 29%; in test [3] (setting [8]) it was 96% (active); in test [3] (at 50.0 µM), 95.2% (active); in test [4] (setting [7]), -1%; in test [4] (setting [8]) it was 95% (active); in test [4] (at 50.0 µM) it was 86.7% (active). Besides, the growth inhibition in test [5] (setting [7]) is 17%; in test [5] (setting [8]), 94% (active); in test [5] (at 50.0 µM) it was 95.6% (active); in test [6] (setting [7]), 50%; in test [6] (setting [8]), 95% (active); in test [6] (at 50.0 µM), 92.4% (active).
Consider `C=C(CN(C)C)C(=O)c1ccccc1C`, for which the growth inhibition is -2% in test [1] (setting [7]); 65% in test [1] (setting [8]); 87.6% (active) in test [1] (at 50.0 µM); -8% in test [2] (setting [7]); 88% (active) in test [2] (setting [8]); 78.7% (active) in test [2] (at 50.0 µM). Moreover, the growth inhibition was 13% in test [3] (setting [7]); 86% (active) in test [3] (setting [8]); 85% (active) in test [3] (at 50.0 µM); -17% in test [4] (setting [7]); 45% in test [4] (setting [8]); 65.8% in test [4] (at 50.0 µM). In addition, the growth inhibition in test [5] (setting [7]) was -11%; in test [5] (setting [8]), 89% (active); in test [5] (at 50.0 µM), 91.1% (active); in test [6] (setting [7]), -4%; in test [6] (setting [8]) it was 97% (active); in test [6] (at 50.0 µM), 97% (active).

The values are drawn from PubChem BioAssay (NCI).
